Assay results reported in the supplement of paper PMC3414501.
Structures can show the parent of a compound that is named as a salt.

What was measured:
[1] = system: S. cerevisiae SK1 pCDA2-eGFP (USY613), sporulating; assay: CDA2-GFP sporulation assay sensitivity score (z-score vs DMSO controls); higher = stronger inhibition of sporulation, active = hit call of the paper;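 note: active if sensitivity score above 5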
[2] = system: S. cerevisiae NKY1551 his4x/his4B, sporulating; assay: HIS4 meiotic recombination assay sensitivity score (z-score vs DMSO controls); higher = stronger inhibition of sporulation/recombination, active = hit call of the paper;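 note: active if sensitivity score above 5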
[3] = system: S. cerevisiae AD1-9 (efflux-pump deficient), vegetative growth in YPD; assay: growth sensitivity score (doubling time z-score vs DMSO controls); higher = slower growth, strongly negative scores also mark growth inhibition (complete suppression), active = hit call of the paper
Summary of the method: (§1)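 Optical density of Saccharomyces cerevisiae cultures in microtiter plates was followed every 15 min for 24 hours after seeding at an OD600 of 0.065. Eight solvent-only wells were run per experiment. Growth sensitivity scores were found by subtracting the solvent-only mean from the compound mean and dividing by the solvent-only standard deviation.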

[4] = system: S. cerevisiae BY4741 (wild-type), vegetative growth in YPD; assay: as above
Summary of the method: as §1

Compound	CDA2-GFP sporulation assay sensitivity score [1]	HIS4 meiotic recombination assay sensitivity score [2]	growth sensitivity score [3]	growth sensitivity score [4]
c1ccc(-c2ccc(C(c3ccccc3)n3ccnc3)cc2)cc1 (stereo unspecified) [Bifonazole] (stock concentration (mM, diluted 1:100): 10)	0.04 (inactive)	-0.93 (inactive)		
CCN(CC)C(=S)SSC(=S)N(CC)CC [Tetraethylthiuram disulfide] (stock concentration (mM, diluted 1:100): 10)	-1.5 (inactive)	-2.95 (inactive)		
CN[C@H]1CC[C@@H](c2ccc(Cl)c(Cl)c2)c2ccccc21 [Sertraline] (stock concentration (mM, diluted 1:100): 9)	-0.26 (inactive)	-0.61 (inactive)		
CN(Cc1cnc2nc(N)nc(N)c2n1)c1ccc(C(=O)N[C@@H](CCC(=O)O)C(=O)O)cc1 [Methotrexate] (stock concentration (mM, diluted 1:100): 14.6)	-2.22 (inactive)	0.19 (inactive)	-2.15	-0.16 (inactive)
CCCCCNC(=N)N/N=C/c1c[nH]c2ccc(OC)cc12 [Tegaserod maleate] (stock concentration (mM, diluted 1:100): 7.2)	-3.28 (inactive)	-0.84 (inactive)		
C[C@H]1COc2c(C3(N)CC3)c(F)cc3c(=O)c(C(=O)O)cn1c23 [Pazufloxacin] (stock concentration (mM, diluted 1:100): 10)	0.17 (inactive)	-0.93 (inactive)	0.07 (inactive)	-1.05 (inactive)
COc1ccc(/C=C/C(=O)Nc2ccccc2C(=O)O)cc1OC [Tranilast] (stock concentration (mM, diluted 1:100): 10)	0.24 (inactive)	0.1 (inactive)	-1.78 (inactive)	-0.6 (inactive)
CC1(C)S[C@@H]2[C@H](/N=C/N3CCCCCC3)C(=O)N2[C@H]1C(=O)O [Mecillinam] (stock concentration (mM, diluted 1:100): 10)	0.59 (inactive)	-0.86 (inactive)	-0.02 (inactive)	1.05 (inactive)
Nc1ccn([C@H]2CC[C@@H](CO)O2)c(=O)n1 [Zalcitabine] (stock concentration (mM, diluted 1:100): 10)	1.61 (inactive)	-0.41 (inactive)	-0.86 (inactive)	-1.35 (inactive)
NC(=O)OCC(COC(N)=O)c1ccccc1 [Felbamate] (stock concentration (mM, diluted 1:100): 14)	-0.27 (inactive)	-0.45 (inactive)	-0.62 (inactive)	-0.94 (inactive)
CCOC(=O)C1=C(C)NC(C)=C(C(=O)OC)C1c1cccc([N+](=O)[O-])c1 (stereo unspecified) [Nitrendipine] (stock concentration (mM, diluted 1:100): 10)	10.3 (active)	1.41 (inactive)	23.1 (active)	1.09 (inactive)
CCN1CC(CCN2CCOCC2)C(c2ccccc2)(c2ccccc2)C1=O (stereo unspecified) [Doxapram hydrochloride] (stock concentration (mM, diluted 1:100): 10.4)	-0.58 (inactive)	1.8 (inactive)	-0.91 (inactive)	-0.29 (inactive)
Cc1cc2c(s1)Nc1ccccc1N=C2N1CCN(C)CC1 [Olanzapine] (stock concentration (mM, diluted 1:100): 9.9)	2.56 (inactive)	1.61 (inactive)	-0.74 (inactive)	-0.76 (inactive)
CNCCCCOc1ccccc1Cc1ccccc1 [Bifemelane] (stock concentration (mM, diluted 1:100): 10)	1.21 (inactive)	9.23 (active)	127 (active)	3.54 (active)
C#C[C@]1(O)CC[C@H]2[C@@H]3CCc4cc(O)ccc4[C@H]3CC[C@@]21C [Ethynylestradiol] (stock concentration (mM, diluted 1:100): 10)	6.44 (inactive)	-1.32 (inactive)	229 (active)	2.85 (active)
CC#C[C@]1(O)CC[C@H]2[C@@H]3CCC4=CC(=O)CCC4=C3[C@@H](c3ccc(N(C)C)cc3)C[C@@]21C [Mifepristone] (stock concentration (mM, diluted 1:100): 10)	9.91 (inactive)	2.99 (inactive)	172 (active)	-2.51
